Measured values published in PubChem BioAssay AID463082 (The Scripps Research Institute Molecular Screening Center, 2010).
Hit rate of the full screen: of about 330,000 compounds, about 4,900 (1.5%) were called active. The sample as a whole holds a higher share of actives than the screen did. A number with no mark means an inactive call.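 How the source made its calls: active means inhibition above the mean inhibition across the screen plus 3 SD (cut at about 25% in these data); inactive means the rest.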

Target: Platelet-activating factor acetylhydrolase (Homo sapiens) (UniProt Q13093)
Sequence (Q13093 whole entry, looked up): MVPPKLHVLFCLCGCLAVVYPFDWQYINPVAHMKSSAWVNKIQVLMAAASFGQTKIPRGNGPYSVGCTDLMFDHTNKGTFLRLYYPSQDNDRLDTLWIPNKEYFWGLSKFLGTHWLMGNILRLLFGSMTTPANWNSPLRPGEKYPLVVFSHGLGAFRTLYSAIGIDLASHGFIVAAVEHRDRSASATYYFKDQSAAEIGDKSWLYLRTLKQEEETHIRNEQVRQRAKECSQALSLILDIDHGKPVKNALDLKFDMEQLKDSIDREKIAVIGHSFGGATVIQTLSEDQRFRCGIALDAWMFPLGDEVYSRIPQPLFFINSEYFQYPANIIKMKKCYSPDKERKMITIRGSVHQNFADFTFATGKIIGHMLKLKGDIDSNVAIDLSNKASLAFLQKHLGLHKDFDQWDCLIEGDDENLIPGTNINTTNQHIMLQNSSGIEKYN
Test: inhibition of plasma PAF acetylhydrolase – biochemical, fluorescence polarization, human, primary screen (AID 463082);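 further: inhibitors block binding of the rhodamine activity-based probe so polarization drops; 0% = enzyme with DMSO and 100% = wells lacking pPAFAH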
Details: recombinant pPAFAH, FP-rhodamine probe fluorescence polarization; at 3.39 µM; hits give high values

Row | Compound | inhibition
1 | Cc1ccsc1C(=O)NNC(=O)COc1ccc(Br)cc1 | 5.73%
2 | O=C1N[C@H](Cc2c[nH]c3ccccc23)COC(=O)[C@H](Cc2ccc(F)cc2)C/C=C\C[C@H]1CC(=O)N(CCO)Cc1ccccc1 | 21.3%
3 | COC(=O)[C@@]12CCCN1[C@H](c1ccc(-c3ccc(F)cc3)c(OC)c1)[C@H]1C(=O)N(C)C(=O)[C@H]12 | -3.21%
4 | COc1ccc(C)cc1-n1nnnc1SCc1nc2ccccc2c(=O)[nH]1 | -13.6%
5 | C=CCN(N=Nc1cccc([N+](=O)[O-])c1)c1cccc([N+](=O)[O-])c1 | 9.93%
6 | C=CC[C@@H](CC(=O)N[C@@H](CO)Cc1ccccc1)C(=O)NCCOC(=O)[C@@H](CC=C)CC(=O)OC(C)(C)C | 1.4%
7 | COc1ccc(NS(=O)(=O)c2cccc(C(=O)NCCc3ccc(S(N)(=O)=O)cc3)c2)cc1 | 26.8% (active)
8 | CN(C)C(=O)CCc1ccc2c3c([nH]c2c1)[C@]1(C)[C@@H](C(=O)N2CCCCC2)C[C@H](CC(=O)NCCC2=CCCCC2)C(=O)N1CC3 | 9.04%
9 | CN(C)C(=O)c1nc2ccc(Cl)cn2c1CN1CCN(c2ncccn2)CC1 | -1.11%
10 | COc1ccc2nc(SCc3ccccc3)nc(C)c2c1 | 3.07%
11 | CSc1ccc(/C=C/C(=O)NC23CC4CC(CC(C4)C2)C3)cc1 | -0.12%
12 | CC(C)Nc1ccc(-n2nc3ccccc3[n+]2[O-])cc1 | -0.33%
13 | CC(C)C1N=C2c3ccccc3N=C(SCC(=O)c3ccc(O)c(O)c3)N2C1=O (centres undefined) | 55.4% (active)
14 | CC(=O)Nc1ccc(S(=O)(=O)N2CCN(C(=O)c3ccccc3F)CC2)cc1 | -5.31%
15 | N#Cc1ccccc1S(=O)(=O)N1CCN(C(=O)c2cc(-c3ccccc3)nn2-c2ccccc2)CC1 | 0.65%
16 | CCOC(=O)c1c(C)oc(C)c(C(=O)OCC)c1=O | -1.33%
17 | Cc1ccc(Nc2c(F)c(F)c(F)c(F)c2C(=O)O)c(C)c1 | 8.5%
18 | Cc1cccc(NC(=S)NCCc2ccc(F)cc2)c1C | 3.05%
19 | COc1ccc(Cn2nnc3c(=O)[nH]c(C4CCN(C(=O)c5ccccc5Cl)CC4)nc32)cc1 | 9.22%
20 | CCCCN1C(=O)/C(=C/C=C2/C=Cc3ccccc3N2CC)SC1=S | -3.21%

Row | Compound | inhibition
21 | Cc1ccc2c(c1)nnc1nnc(SCC(=O)O)n12 | 2.74%
22 | CCOCCCNC(=O)C(=O)NCCCOCC | 7.96%
23 | Cc1ccsc1/C=N/Nc1ccc(Cl)nn1 | 8.65%
24 | COCCNC(=O)/C(C#N)=C/c1cccc(OCc2ccccc2)c1 | 2.65%
25 | CC(=O)N(C)c1ccc(NC(=O)C(F)(F)F)cc1 | -4.77%
26 | C=CCNC(=O)COC(=O)c1ccccc1C(=O)N(C)C1CCCCC1 | -0.67%
27 | CCCCn1c(N)c(N(CC)C(=O)c2ccccc2C(F)(F)F)c(=O)[nH]c1=O | -0.54%
28 | CCOc1ccc(NS(=O)(=O)c2ccc(C(=O)NCC(c3ccccc3OC)N3CCCC3)cc2)cc1 (centres undefined) | 51.8% (active)
29 | O=C(CSc1ccc(-c2ccc(Br)cc2)nn1)NCC1CCCO1 (centres undefined) | 3.46%
30 | O=C(CCCN1C(=O)CCC1=O)Nc1ccc(Cl)c(C(F)(F)F)c1 | 5.28%
31 | CCCCc1nc(NCCN)c(C#N)c2c1CSC(C)(C)C2 | 4.91%
32 | COc1ccccc1CNC(=O)COn1nnc2ccc(S(=O)(=O)N3CCOCC3)cc21 | 2.22%
33 | Cc1cccc(COc2ccccc2/C=N/Nc2ccc([N+](=O)[O-])cc2)c1 | 18%
34 | CC(C)(C)NC(=O)C(c1ccc(Cl)cc1)N(CCO)C(=O)c1snc(C(N)=O)c1N (centres undefined) | -1.41%
35 | CC(C)(C)OC(=O)NCCCC1=CC2=CC(=O)C(C)(OC(=O)c3ccco3)C(=O)C2=CO1 (centres undefined) | 33.5% (active)
36 | COc1cc2ccccc2cc1C(=O)Nc1ccc(N2CCOCC2)cc1 | 11.2%
37 | O=C1NN(c2ccccc2)C(=O)/C1=C/c1ccc(-c2cccc(C(=O)O)c2)o1 | 18.6%
38 | O=C(O)c1cc2c(cc1NC(=O)c1c(F)cccc1Cl)OCCCO2 | -0.94%
39 | COc1cccc(-c2coc3cc4oc(=O)c(CC(=O)O)c(C)c4cc23)c1 | 2.78%
40 | CCCc1ccc(C(=O)[C@@H]2[C@@H](C(C)=O)N3c4ccc(F)cc4C=C[C@@H]3[C@@]23C(=O)Nc2ccccc23)cc1 | 2.89%

Row | Compound | inhibition
41 | c1ccc(CSc2nnc(-c3ccco3)c(-c3ccco3)n2)cc1 | 62% (active)
42 | Cc1cccc(-c2nc(Nc3ccc(O)cc3)c3ccccc3n2)c1 | 26.7% (active)
43 | COc1ccc(-c2csc(Cc3nc(O)cs3)n2)cc1 | 13%
44 | CC1(c2ccc3ccccc3c2)NC(=O)N(CC(N)=O)C1=O (centres undefined) | 1.23%
45 | CCN(CC(=O)Nc1ccc(OC)cc1)C(=O)c1ccc(=O)n(Cc2ccccc2)n1 | -1.18%
46 | CCCCOc1ccc(C(=O)NCC(=O)OCC(=O)N2CCN(S(=O)(=O)c3ccc(C)cc3C)CC2)cc1 | 28% (active)
47 | COCCCNC(=O)CC1C[C@H](C(=O)N2CCCCC2)[C@@]2(CCc3ccccc3)c3[nH]c4ccccc4c3CCN2C1=O (some centres undefined) | 1.17%
48 | COc1ccc(N2CC(NS(=O)(=O)c3ccc4ccccc4c3)CC2=O)cc1 (centres undefined) | 4.81%
49 | CCN(CCCNC(=O)C1CCN(S(=O)(=O)c2cnc[nH]2)CC1)c1ccccc1 | -2.66%
50 | Cc1ccc(NS(=O)(=O)c2ccc(N/N=C/c3ccccc3OCC(=O)O)c([N+](=O)[O-])c2)c(C)c1 | 88.4% (active)
51 | Cc1nn(C)cc1C(=O)c1ccccc1 | -11.2%
52 | COCC(C)NC(=O)c1ccc(-n2nc(C(F)(F)F)cc2-c2cccs2)cc1 (centres undefined) | 35.9% (active)
53 | CC(C)C(=O)Nc1oc(-c2ccccc2)cc1C#N | -0.35%
54 | Cn1c(=O)c(C(=O)Nc2ncccn2)c(O)c2ccccc21 | 1.18%
55 | CSc1ccc(CNC(=O)c2ccc(NC(=O)C3=CSCCO3)cc2)cc1 | -5.55%
56 | CC1Cc2ccccc2N1S(=O)(=O)c1cccc(C(=O)OCC(=O)N2CCOCC2)c1 (centres undefined) | 8.16%
57 | COc1ccc(N(CC(=O)Nc2cc(OC)cc(OC)c2)S(=O)(=O)c2c(C)n[nH]c2C)cc1 | 1.91%
58 | CC(C)N(C(=O)CSc1nnc(NC2CC2)s1)c1ccccc1 | -0.35%
59 | O=C(Nc1ccc(-c2csc(Nc3cccc(C(F)(F)F)c3)n2)cc1)c1cccc(C(F)(F)F)c1 | 28.4% (active)
